High-throughput results: PubChem, National Center for Advancing Translational Sciences (NCATS)
Rab9 prom act: activators of Rab9 promoter; Huh7 Rab9 promoter-luciferase reporter, luminescence, 24 h; Potency, µM (titrated, usually from 9.22 µM), for the others: at the top dose activation, negative = inhibition, usual class: activators; actives 2.8% (n = 320,000); AID 485297; also: % of control where 0% means no effect; nearly all actives have a fitted effect of over 60% in size
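Measured in stably transfected Huh7 cells bearing a Rab9 promoter–luciferase construct: 24 h compound treatment at 37 °C, followed by luminescence detection.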
SMN2 splice up: enhancers of SMN2 splice variant expression; Potency, µM (titrated, usually from 46.1 µM), for inactives: at the top dose activity change, positive = activation, usual class: activators; actives 2.8% (n = 210,000); HEK293 SMN2-luciferase splicing reporter, luminescence, 30-36 h; AID 1458; also: % of control where 0% means no effect; nearly all actives have a fitted effect of over 55% in size
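qHTS luciferase splicing reporter: luminescence rises when SMN2 exon 7 is included in transfected HEK293 cells. Compound exposure lasted 30-36 h at 37C, with 4.5 mM final sodium butyrate as control, followed by a ONE-Glo read.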
FLuc counter: counter-screen for miR-21 project: firefly luciferase inhibitors or activators; P08659; purified FLuc, Km substrates, luminescence inhibition; Potency, µM (highest dose often 57.5 µM), inactives show at the highest dose activity change, negative = inhibition, most hits filed as inhibitors; actives 6.9% (n = 360,000); AID 588342;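 also: plate controls were vehicle for no effect and reference inhibitor for full effect; nearly all actives have a fitted effect of over 55% in size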
Target sequence (P08659 whole entry, looked up): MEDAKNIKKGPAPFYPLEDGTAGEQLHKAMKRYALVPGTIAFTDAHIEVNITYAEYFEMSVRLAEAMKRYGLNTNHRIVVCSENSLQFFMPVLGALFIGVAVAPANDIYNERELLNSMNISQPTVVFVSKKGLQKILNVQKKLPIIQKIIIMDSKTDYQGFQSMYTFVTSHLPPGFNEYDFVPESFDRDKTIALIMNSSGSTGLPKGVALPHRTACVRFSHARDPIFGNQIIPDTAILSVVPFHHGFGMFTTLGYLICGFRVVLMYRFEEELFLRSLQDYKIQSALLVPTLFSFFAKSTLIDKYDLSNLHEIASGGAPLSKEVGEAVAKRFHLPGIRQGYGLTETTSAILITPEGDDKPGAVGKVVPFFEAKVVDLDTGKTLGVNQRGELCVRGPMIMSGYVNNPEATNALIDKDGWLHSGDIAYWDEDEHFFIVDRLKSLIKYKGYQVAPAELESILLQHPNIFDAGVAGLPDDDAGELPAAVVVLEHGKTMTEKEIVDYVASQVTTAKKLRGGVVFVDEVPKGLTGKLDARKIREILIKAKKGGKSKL
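Purified P. pyralis luciferase (10nM final) with 10uM D-luciferin and 10uM ATP (Km levels) in 50mM Tris acetate pH 7.5, 10mM Mg acetate, 0.01% Tween-20, 0.05% BSA; qHTS 6-point titration, ~60 µM downward; luminescence read.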
Luc counter: Kinase-Glo luciferase inhibition (counter-screen) | Q27757 | Kinase-Glo luciferase, ATP luminescence, 8 min | Potency, µM (highest dose often 38.3 µM), inactives show top-dose activity change, negative = inhibition, most hits filed as inhibitors | actives 0.28% (n = 200,000) | AID 1379; also: % is scaled to controls: 0 for no effect and ±100 for the full control effect; nearly all actives have a fitted effect of over 60% in size
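Recombinant Kinase-Glo luciferase, 10 uM ATP (linear range), luciferin; imidazole pH 7.2 / KCl / MgCl2 / Tween / BSA buffer; 8 min RT; luminescence.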
ELG1 genotox: genotoxicity induction in ELG1-luciferase HEK293T cells. HEK293T ELG1-luciferase reporter, luminescence, 16 h. Potency, µM (doses to about 46 µM), inactives show top-dose activity change, positive = activation, actives largely listed as activators. actives 1.3% (n = 330,000); also: % of control where 0% means no effect; nearly all actives have a fitted effect of over 60% in size
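Step 1: seed 2,000 HEK293T ELG1-luciferase cells per well. Step 2: add compound or DMSO, incubate 16 hr at 37 °C. Step 3: ONE-Glo, 30 min at room temperature, read luminescence.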
NPC1 prom act: NPC1 promoter activation; Huh7 NPC1 promoter luciferase reporter, 24 h; Potency, µM (top dose mostly 9.22 µM), without a hit: top-dose activation, usual class: activators; actives 2.4% (n = 320,000); AID 485313; also: % of control where 0% means no effect; nearly all actives have a fitted effect of over 60% in size
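Luminescence from an NPC1 promoter-driven luciferase reporter in stably transfected Huh7 cells was measured after 24 h compound treatment at 37 °C, followed by 10 min ambient incubation with luciferase detection reagent.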
The depositor's hits bear a star; ? = inconclusive; · = not tested or not shown; [ ] = dose if it differs, or a comment. An excerpt weighted towards active compounds, which were near 7.3% of everything screened. Calls follow the shape of the dose curve; as a rule, active = well fitted curve in the direction sought with a large enough effect; inconclusive = small, poorly fitted or top-dose-only effect, or another doubt; inactive = no such curve, though single readings can be large; an effect the other way counts as inactive or inconclusive. Potency is read from the fitted curve at half-maximal effect.

SMILES	Rab9 prom act	SMN2 splice up	FLuc counter	Luc counter	ELG1 genotox	NPC1 prom act
O=C(Nc1ccc(F)c(F)c1)c1ccccc1	?	·	?	·	21µM*	?
CC(C)=CC(=O)N1CCCc2ccccc21	8%	?	3%	4%	0%	3%
CC(=O)Nc1ccc(NC(=O)c2cc(-c3cccs3)on2)cc1	·	·	-9%	·	·	·
O=C(c1ccccc1)N(CCO)Cc1cc2cc3c(cc2[nH]c1=O)OCCO3	3%	-23%	-3%	4%	5%	0%
O=C(O)C1CSCN1S(=O)(=O)c1cccc2nsnc12 (stereo unspecified)	1%	-22%	-1%	-3%	-1%	0%
O=C(CC(Nc1ccccc1)c1ccc(F)cc1)c1ccccc1 (stereo unspecified)	4%	-2%	?	2%	?	-1%
O=C1c2ccccc2C(=O)C1(CO)c1ccccc1	?	166%	15µM*	-12%	-8%	26%
C(=Nc1ccc(Nc2ccccc2)cc1)c1ccc2ccccc2c1	-2%	22%	?	-1%	-1%	-12%
CCOc1ccc(CCNC(=O)Cn2ncn3nc(-c4ccc(OC)cc4)cc3c2=O)cc1	19%	·	-5%	·	?	14%
COC(=O)C1C(=O)c2c([nH]c(C(=O)OCC3CCCO3)c2C)CC1C (stereo unspecified)	?	?	8.5µM*	3%	9.2µM*	27%
CCCC(=O)Nc1ccc(-c2nc3ncccc3o2)cc1	2µM*	·	13µM*	·	?	2.2µM*
Cc1cc(=O)n2[nH]c(COc3ccccc3)nc2n1	-6%	6%	?	-6%	-5%	1%
O=C(O)CC(CC(=O)Nc1ccc(-n2ccc(C(F)(F)F)n2)cc1)c1ccccc1 (stereo unspecified)	-3%	·	3%	·	3%	2%
Oc1ccc(/C=N/N2CCCCC2)c(O)c1O	0%	·	?	·	-6%	-3%
CC(C)CNS(=O)(=O)c1cc(C(=O)N2CCOCC2)c(Cl)cc1Cl	-3%	-4%	6%	-1%	-3%	-3%
c1ccc(-c2ccc3[nH]ccc3c2)cc1	-2%	·	?	·	?	?
Cc1ccccc1Nc1nc(-c2sc(NC(=O)c3ccccc3)nc2C)cs1	-4%	2%	8.5µM*	-8%	0%	1%
CC(C)(C)c1cc(NC(=O)CSc2nnc(NCc3ccccc3)s2)n(-c2ccccc2)n1	0%	-35%	19µM*	0%	-12%	-1%
C=Cc1cccc(NC(=O)COc2ccccc2)c1	-1%	2%	?	0%	?	16%
COc1ccccc1N1CCN(C(=O)c2ccc(-c3ccccc3)cc2)CC1	-3%	·	24µM*	·	1%	-2%
CCCCN(CC)C(=O)CSc1nc2c(sc(=S)n2-c2ccc(OCC)cc2)c(=O)[nH]1	1%	-27%	17µM*	-1%	-6%	-2%
N#Cc1nc(COc2ccccc2Cl)oc1NCc1ccc(F)cc1	0%	-13%	1%	-3%	-5%	0%
Cc1ccc(-n2cc(CNCCCN3CCCC3=O)c(-c3ccc(F)cc3)n2)cc1	-14%	·	?	-2%	-2%	0%
CCCC(=O)Nc1cccc(-c2nc3cc(C)c(C)cc3o2)c1	4µM*	?	0.6µM*	-12%	?	2.2µM*
CCc1ccc(NC(=O)Nc2cccs2)cc1	0.79µM*	14µM*	0.85µM*	-5%	?	1.1µM*
SMILES	Rab9 prom act	SMN2 splice up	FLuc counter	Luc counter	ELG1 genotox	NPC1 prom act
O=C(O)c1ccccc1OC(=O)C12CC3CC(CC(C3)C1)C2	1%	4%	?	1%	-1%	-1%
Cc1cc(NC(=O)CSc2ncnc3c2cnn3-c2ccccc2)no1	-3%	-16%	-4%	-1%	-11%	-6%
O=C(CCCOc1ccc(Cl)cc1)Nc1cccc(C(=O)O)c1	3%	·	17µM*	4%	5%	-1%
O=C(NNc1nc2c(F)cccc2s1)c1cc(=O)c2ccccc2o1	?	·	5.4µM*	·	?	?
NC(=O)CSc1nc(C23CC4CC(CC(C4)C2)C3)nc2ccccc12	-15%	·	-1%	0%	?	2%
O=C(Cc1cccs1)Nc1ccc(N2CCOCC2)cc1	?	?	17µM*	11%	?	?
O=C(CSc1nccn1-c1ccc(F)cc1)Nc1nc2ccccc2s1	·	·	0%	·	·	·
O=C(N/N=C1\CCc2ccccc21)c1ccccc1O	0.79µM*	1.1µM*	1.7µM*	10µM*	?	0.63µM*
CC(C)CCNC(=O)c1cccc(C(=O)NCCC(C)C)c1	0%	-10%	-1%	-2%	2%	-1%
O=C(CNC(=O)c1ccc(Br)o1)Nc1ccc(N2CCCCCC2)cc1	-1%	·	?	·	3%	-4%
CC(=O)Nc1ccc(NC(=O)c2nc(SCc3ccccc3C)ncc2Cl)cc1	·	-11%	1%	·	·	·
Cc1sc2ncnc(NCc3cccs3)c2c1C	-31%	-34%	2%	-3%	4%	-17%
CCN(CC)CCN1C(=O)c2ccccc2NC1c1ccc(N(C)C)cc1 (stereo unspecified)	9%	-3%	24µM*	-2%	1%	3%
CCOc1ccc(N=Nc2c(=O)[nH]n3c(=O)cc(C)[nH]c23)cc1	2.8µM*	?	4.8µM*	?	?	?
CC(C)c1ccc(CNc2ccc3c(c2)ncn3C)cc1	3.5µM*	·	15µM*	·	10%	3.2µM*
COc1ccc(-n2nc(C(=O)NCC(=O)N3CCN(c4cccc(Cl)c4)CC3)c3ccccc3c2=O)c(OC)c1	-4%	·	7.6µM*	·	0%	-3%
O=C(COc1ccc(S(=O)(=O)NCc2ccccc2)cc1Cl)NCC1CCCO1 (stereo unspecified)	-4%	-11%	-2%	0%	0%	9%
